These entries were drawn from the full list.
PostGolgi ctrl = growth inhibition of yeast control strain, primary screen, counter-screen for post-Golgi transport modulator project; efflux-deficient yeast background strain, growth absorbance A615, 16 h; inhibition, % at 10 µM; 98,000 compounds, 5% hits
CYP2C19 activ = human CYP2C19 activators, primary screen, biochemical, luminescence. activation factor at 5 µM. 96,000 tested, under 10 active. recombinant CYP2C19, luciferin-H EGE luminescence; active compounds read high; 0 = fully inhibited enzyme, 1 = untreated enzyme. Cytochrome P450 2C19 (Homo sapiens), P33261;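 active = activation factor of at least 2 at 5 µM in the primary screen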;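 note: 0 = wells with 2.5 mM tranylcypromine and 1 = vehicle-only wells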
Target sequence (P33261 whole entry, looked up): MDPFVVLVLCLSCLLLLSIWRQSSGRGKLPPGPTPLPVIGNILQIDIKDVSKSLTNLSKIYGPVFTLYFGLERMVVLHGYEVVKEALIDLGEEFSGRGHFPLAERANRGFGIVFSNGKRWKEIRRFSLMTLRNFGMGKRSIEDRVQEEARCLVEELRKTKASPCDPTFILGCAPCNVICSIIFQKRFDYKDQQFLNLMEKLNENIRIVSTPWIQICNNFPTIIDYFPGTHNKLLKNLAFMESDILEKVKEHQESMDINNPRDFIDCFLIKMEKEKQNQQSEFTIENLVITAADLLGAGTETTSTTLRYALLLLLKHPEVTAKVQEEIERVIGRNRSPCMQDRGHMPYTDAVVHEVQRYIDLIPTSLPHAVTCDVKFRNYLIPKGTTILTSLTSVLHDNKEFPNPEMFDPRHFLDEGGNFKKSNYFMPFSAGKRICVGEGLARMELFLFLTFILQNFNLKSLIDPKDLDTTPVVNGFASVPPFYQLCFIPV
PostGolgi yeast = phenotypic screen on post-Golgi transport, primary screen. post-Golgi transport phenotypic cell assay. inhibition, % at 10 µM. 98,000 compounds, 0.9% hits. AID 739, 2007;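 note: yeast cells grown in 1536-well plates; yeast grown about 18 h at 30C before absorbance read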
CYP2C19 inhib = blockers of cytochrome P450 2C19 activity – biochemical, luminescence, ADME assay, primary screen; 96,000 compounds, 21% hits; inhibition, % at 5 µM; AID 778, 2007; CYP2C19 Supersomes, luciferin-H EGE luminescence, 30 min;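 active = CYP2C19 inhibition above a set limit at 5 µM in the primary screen, cut at about 50% in these data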;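 note: plate controls were negative control wells for no effect and 2.5 mM tranylcypromine positive control for full effect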
CYP2C9 inhib = blockers of cytochrome P450 2C9 activity – biochemical, luminescence, ADME assay, primary screen; 96,000 compounds, 20% hits; P11712; CYP2C9 Supersomes, luciferin-H conversion; inhibition, % at 5 µM;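 active = blocking of liver enzyme CYP2C9 beyond about 50% at 5 µM, limit read from the data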
CYP2C9 activ = human CYP2C9 activators, primary screen, biochemical, luminescence. Cytochrome P450 2C9 (Homo sapiens), P11712. recombinant CYP2C9, luciferin-H conversion; active compounds read high; factor 1 = untreated enzyme, 0 = blocked. activation factor at 5 µM. 96,000 compounds, 1.4% hits. AID 1024, 2008;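 active = activation factor of 2 or more for CYP2C9 at a 5 µM dose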;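 note: 0 = sulfaphenazole-blocked wells and 1 = vehicle-only wells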
Numbers without * were called inactive; x = not tested or not shown. Cut-off read from the data, not from the text of the source, unless noted: active = inhibition above about 30%; inactive = the rest.

SMILES | PostGolgi ctrl | CYP2C19 activ | PostGolgi yeast | CYP2C19 inhib | CYP2C9 inhib | CYP2C9 activ
C=CCOc1ccc(C2C(C(=O)c3ccco3)=C(O)C(=O)N2CCCN(CC)CC)cc1 (stereo not given) | 3 | 0.9 | -1 | 6 | -5 | 1.1
CCOC(=O)CN(C(=O)CSc1nnc2c(n1)[nH]c1ccccc12)c1ccccc1 | -6 | 0.2 | 3 | 81* | 45 | 0.6
COc1ccc(C)cc1NC(=O)CN(c1ccccc1)S(C)(=O)=O | 3 | 0.8 | -11 | 22 | 51* | 0.5
Cc1ccccc1Cn1cc(NC(=O)c2nc3ncccn3n2)cn1 | 0 | 0.9 | -7 | 13 | 28 | 0.7
CC(C)NS(=O)(=O)c1ccc(NC(=O)C2CC3C=CC2C3)cc1 (stereo not given) | 2 | 0.8 | 17 | 16 | 22 | 0.8
CCCC(C)C(=O)Nc1cccc(NC(C)=O)c1 (stereo not given) | 6 | 1 | -5 | 0 | 10 | 0.9
COCCNC(=O)Cc1cn(C)c2ccccc12 | 19 | 0.9 | -2 | 9 | -8 | 1.1
O=C(CCCCCN1C(=O)c2ccccc2C1=O)Nc1nccs1 | 15 | 0.9 | 13 | 6 | 56* | 0.4
CN(CC(=O)Nc1ccc(C#N)cc1)Cc1ccc(Cl)cc1 | 3 | 0.1 | -3 | 89* | 75* | 0.2
CCN(CC)S(=O)(=O)c1cccc(C(=O)N2CC(O)CC2C(=O)OC)c1 (stereo not given) | 10 | 1 | 2 | -5 | 2 | 1
CCN(CCCNC(=O)C1CCC(=O)N1C(C)C)c1cccc(C)c1 (stereo not given) | 4 | 0.8 | -6 | 23 | 11 | 0.9
NC(=O)C(c1ccc(Cl)cc1Cl)c1ncc(C(F)(F)F)cc1Cl (stereo not given) | 9 | 0.1 | 19 | 88* | 18 | 0.8
CCOC(=O)c1c(NC(=O)CSc2nnc(C)s2)sc2c1CCN(C)C2 | 3 | 1 | 3 | 2 | 16 | 0.8
Cc1[nH]c2ccccc2c1CCC(N)=O | 2 | 0.5 | -7 | 53* | -211 | 3.1*
O=C(CSc1nnc([C@@H]2CCCN2)o1)c1ccc(Cl)cc1 | 4 | 0 | 4 | 98* | 30 | 0.7
O=C(O)c1ccc(NS(=O)(=O)c2ccc(Cl)cc2)cc1 | -4 | 1 | 16 | -2 | -7 | 1.1
CC(C)CC(NC(=O)C(NC(=O)OC(C)(C)C)C(C)C)C(=O)N1CCCC1C(N)=O (stereo not given) | 5 | 1 | 4 | -1 | 3 | 1
CC(=O)C1=C(O)C(=O)N(CC(=O)O)C1c1ccccc1Cl (stereo not given) | 3 | 1 | 9 | -5 | 1 | 1
O=C(Nc1nc2ccccc2n1Cc1ccccc1)c1ccc(COc2ccccc2[N+](=O)[O-])o1 | 6 | 0.9 | -6 | 9 | 37 | 0.6
O=C1CCCc2ccccc2N1Cc1c(Cl)cccc1Cl | 41* | 0 | 8 | 96* | 91* | 0.1
Cc1cccc(N=Nc2c(N)n[nH]c2-c2ccc(Cl)cc2)c1 | 34* | 1 | 5 | -3 | -3 | 1
CC1Oc2ccccc2N(CC(=O)N2CCc3ccccc32)C1=O (stereo not given) | 18 | 0.5 | 2 | 52* | 56* | 0.4
CCOC(=O)C1CCN(C(=O)c2cccc(NC(=O)C(CC)CC)c2)CC1 | 5 | 0.5 | 0 | 50 | 41 | 0.6
O=C(NC1=NCCS1)C1COc2ccccc2O1 (stereo not given) | 9 | 0.9 | 6 | 8 | 23 | 0.8
COc1ccc(CCN(C(=O)c2ccccc2)C2=CC3CCC(C2)N3C)cc1OC (stereo not given) | -4 | 0.9 | 0 | 8 | 3 | 1
SMILES | PostGolgi ctrl | CYP2C19 activ | PostGolgi yeast | CYP2C19 inhib | CYP2C9 inhib | CYP2C9 activ
O=C(CSc1nc2cc(Cl)ccc2s1)N1CCCc2ccccc21 | 13 | 0.6 | -1 | 44 | 62* | 0.4
CCOC(=O)c1c(C)n(C)c2ccc(OC)c(NC(=O)c3cccs3)c12 | -1 | 1.1 | 11 | -10 | 12 | 0.9
O=C(CCCc1nc(-c2ccccc2)no1)N1CCOCC1 | 5 | 0.6 | 10 | 37 | -11 | 1.1
COc1ccc(-c2oc(NC(=O)c3ccc(C)cc3)c(C#N)c2-c2ccc(OC)cc2)cc1 | 7 | 0.3 | -6 | 69* | 94* | 0.1
CCn1c(C)cc2c(c1=O)C(c1ccccc1Br)C(C#N)=C(N)O2 (stereo not given) | 10 | 0.7 | -3 | 31 | 34 | 0.7
CCOC(=O)N1CCC(NC(=O)c2ccc(CS(=O)(=O)c3c(Cl)cccc3Cl)o2)CC1 | 4 | 1.1 | 3 | -7 | 66* | 0.3
CCOC(=O)C(Cc1ccccc1)NC(=O)CCc1c(C)nc2nc(C)nn2c1C (stereo not given) | 15 | 1 | 10 | -1 | -11 | 1.1
CN=C1SC(CC(=O)Nc2ccc(N3CCOCC3)cc2)C(=O)N1C (stereo not given) | 2 | 1.1 | 5 | -13 | -20 | 1.2
NC(=O)CSc1nnc(-c2ccc(S(=O)(=O)N3CCCC3)cc2)n1CC1CCCO1 (stereo not given) | -5 | 1.1 | 6 | -7 | -4 | 1
O=C(O)c1ccc(-c2ccccc2)[nH]1 | 20 | 0.3 | -5 | 72* | -56 | 1.6
COc1ccc(/C=N/NC(=O)c2cccc([N+](=O)[O-])c2)cc1OS(=O)(=O)c1ccccc1 | 12 | 0.8 | 4 | 24 | 10 | 0.9
CCOC(=O)C1C(=O)NC(SC)=C(C#N)C1c1ccccc1F (stereo not given) | 4 | 0.1 | -7 | 91* | 42 | 0.6
O=C(CSCC(=O)N1CCCCC1)Nc1nc(-c2ccc(Cl)s2)cs1 | 72* | 0.4 | 32* | 58* | 47 | 0.5
CCN1CCN(Cc2ccc(NC(=O)CC3Oc4ccc(C)cc4NC3=O)cc2)CC1 (stereo not given) | -2 | 1.1 | -5 | -14 | -1 | 1
O=C(CCNS(=O)(=O)c1cccc2nsnc12)NCCc1ccccc1 | 4 | 0.5 | 22 | 52* | -18 | 1.2
CCOC(=O)c1ccc(-c2nnc(-c3ccc(Cl)cc3Cl)o2)cc1 | 17 | 0.9 | -4 | 5 | 21 | 0.8
Cc1onc(-c2ccccc2Cl)c1C(=O)NC1CCS(=O)(=O)C1 (stereo not given) | -4 | 0.8 | 0 | 16 | 6 | 0.9
O=C(Nc1ccccc1)c1sc2cc(C(F)(F)F)cnc2c1-c1cccs1 | 3 | 0.5 | 18 | 52* | 74* | 0.3
CCOc1cc(-c2noc(CCCC(N)=O)n2)cc(Br)c1OC | 1 | 0.7 | 2 | 32 | 32 | 0.7
O=C(CCCCn1c(=O)[nH]c2ccccc2c1=O)N1CCN(c2cccc(C(F)(F)F)c2)CC1 | 7 | 0.4 | 1 | 62* | 49 | 0.5
Cc1nn(C/C(C#N)=N\O)c(C)[n+]1N | 27 | 1.1 | -3 | -12 | -17 | 1.2

Source: PubChem (several laboratories)
